Experimental data as given in article PMC13494018.
A number with no mark means an inactive call. No rule for the calls is given here.

Molecular target: CD276, Q5ZPR3
Sequence (Q5ZPR3 whole entry): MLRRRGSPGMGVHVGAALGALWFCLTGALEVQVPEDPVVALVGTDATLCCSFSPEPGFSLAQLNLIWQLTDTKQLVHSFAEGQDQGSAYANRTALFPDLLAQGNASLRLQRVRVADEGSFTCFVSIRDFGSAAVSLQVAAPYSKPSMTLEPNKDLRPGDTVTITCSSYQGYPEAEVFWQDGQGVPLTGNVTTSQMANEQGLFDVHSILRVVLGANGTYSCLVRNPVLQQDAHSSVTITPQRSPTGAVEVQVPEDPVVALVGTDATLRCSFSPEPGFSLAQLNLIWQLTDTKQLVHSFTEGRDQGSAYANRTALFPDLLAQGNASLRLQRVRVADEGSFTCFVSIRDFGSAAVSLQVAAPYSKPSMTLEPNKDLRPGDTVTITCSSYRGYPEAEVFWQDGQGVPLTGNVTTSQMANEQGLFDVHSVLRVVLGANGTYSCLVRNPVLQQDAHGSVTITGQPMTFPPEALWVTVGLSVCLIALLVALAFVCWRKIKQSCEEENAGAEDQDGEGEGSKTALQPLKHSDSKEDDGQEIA

Row | Binder | binding in a display sort
1 | design_616_e8336982-fa4d-4d7c-b06f-9007953e1994_2209_dldesign_0_cycle1_af2pred (protein) NAEAGKYLEEALKLAAEAQKAAAANPAVAPEVIAQASRLVAEAAKAALAGDTKAAKEYLEKMKELRDAAKAALAAA | not found
2 | design_617_b3fadc1d-0db4-4da8-8433-818493aa2ab2_145_dldesign_0_cycle1_af2pred (protein) LQETADKAIEAANKLAELDPEVGDALKTAAETALAQGNEAQARAVKNMAESAYKYFSAKAEAAKAAAEAAA | not found
3 | design_616_e8336982-fa4d-4d7c-b06f-9007953e1994_2287_dldesign_0_cycle1_af2pred (protein) TPEQLKQAAKQALAAAKALVKNAKQASLEDAKKLAEVAKDLTENAIKAAAKAGPEAEKEAKAKAEEIKKAAEEAIAAKEA | not found
4 | design_616_e8336982-fa4d-4d7c-b06f-9007953e1994_2109_dldesign_0_cycle1_af2pred (protein) AAAAQAAAADAALAAATSMLEKAKEMAATNPESAKKAATVAVDLANYAIALPAATPEQKAQAQKIKEEAEALIASL | not found
5 | design_617_b3fadc1d-0db4-4da8-8433-818493aa2ab2_117_dldesign_0_cycle1_af2pred (protein) AEKDEEAKKLVEKAKELAEAGLQTAQATGNVALAQAAANMAKALAKEAIRLAEDEKVKEEAKKEAKQAEKALKQAKA | not found
6 | design_616_e8336982-fa4d-4d7c-b06f-9007953e1994_2432_dldesign_0_cycle1_af2pred (protein) NQTKSLAQGAIAMAEAIAEELRRLGDEESAKKVEEMAKEAKKLIEEGKYEEALKVATEGVAYGAERVAALR | not found
7 | design_616_e8336982-fa4d-4d7c-b06f-9007953e1994_2151_dldesign_0_cycle1_af2pred (protein) GAAAAAEETAKKVAKYLVKGDAEEAAKEALKGHTKNQAQHIVLRAANLAAKETGKSQSIYAKAAEAIALIEA | not found
8 | design_617_b3fadc1d-0db4-4da8-8433-818493aa2ab2_522_dldesign_0_cycle1_af2pred (protein) ADPAQASQQALNAAKAAIKSAARAAKAGNLEDAKKLAEVAADLIAQASPEQAAEALKVAKEEAAEVPEIAEYMISKAEAALAQAKARA | not found
9 | design_616_e8336982-fa4d-4d7c-b06f-9007953e1994_2198_dldesign_0_cycle1_af2pred (protein) MEEERRKKAEELLEKATKELKAMQAQAEALAKAGDIGAATQLVVDAARYGAEVTREAEKIDPEVAEKMAEVTNKIIAAALKALTAYAA | not found
10 | design_617_b3fadc1d-0db4-4da8-8433-818493aa2ab2_49_dldesign_0_cycle1_af2pred (protein) SKLSEEAKKKAEEYLKKAEEAYKLAKEDPAAGQAKLSEILTKAMEAQTEFYKKDPSNKEALDYLNKTIQTITKYLVEAAKL | not found
11 | design_617_b3fadc1d-0db4-4da8-8433-818493aa2ab2_206_dldesign_0_cycle1_af2pred (protein) ADALTKKTAEAIYQQVKKRAEELLKKAKEGTPELAKELAKELKKIAEANAKALSSLGPLGEEYAKKVKEYAEKVIKEIEKII | not found
12 | design_617_b3fadc1d-0db4-4da8-8433-818493aa2ab2_636_dldesign_0_cycle1_af2pred (protein) TATLKEILAKVEKALELLKNASPETLNQALSLLTQAWALANKVDPAVAAAINAAIAALVDGMAKGVEVASKEGSAAAEKAIAAVKAAI | not found
13 | design_617_b3fadc1d-0db4-4da8-8433-818493aa2ab2_588_dldesign_0_cycle1_af2pred (protein) AAAEAAKLQAERDALIKKALEAIEEASALAKELGNQEALALVHKSLTLIAKSLGADAETGLKLAKEALKAAEAALALLKKA | not found
14 | design_617_b3fadc1d-0db4-4da8-8433-818493aa2ab2_655_dldesign_0_cycle1_af2pred (protein) AEEEERLRRQAEGLYELTKAVAEYLAKNPAAAEQAKALKEKAEKAFEEGMKEHPAEAIRRLQAVLNEASRAAIAASA | not found
15 | design_617_b3fadc1d-0db4-4da8-8433-818493aa2ab2_734_dldesign_0_cycle1_af2pred (protein) MAEEIIREATRVATEAARLAVKYGNEVANKALALAVEAMELAASGENAEEAKKKLEEAKKLLEEAKKIAKEKE | not found
16 | design_616_e8336982-fa4d-4d7c-b06f-9007953e1994_2162_dldesign_0_cycle1_af2pred (protein) MLTPEQLQASINAIKAATRKAVEMARAGNEESAEKLLEVARDIAEALLKTDPEAGKEALKIVEEGEEEARKAAEEVRA | binds (active)
17 | design_617_b3fadc1d-0db4-4da8-8433-818493aa2ab2_224_dldesign_0_cycle1_af2pred (protein) AEAQALLDQAKAYLAQGTALFQSDPSLSSQALQQFGLAYIYASRAAALATAAGDTATADAAKAVQDQALANMQAIAAS | not found
18 | design_616_e8336982-fa4d-4d7c-b06f-9007953e1994_2036_dldesign_0_cycle1_af2pred (protein) GAEELAAEARKAYNEMLELLEKAKETGKTEEYVKKAAEIGRANPIAGQMAMNTVAARDPELAAKLRKAMA | not found
19 | design_616_e8336982-fa4d-4d7c-b06f-9007953e1994_2365_dldesign_0_cycle1_af2pred (protein) DVGAATVAAVNATAAAALAAVKEAAKLSPEEAKAATGAALAALADTVGQANKAALAHPEHSAQIVGTGVDALAAVQAAADEAIAKAKA | not found
